G9a inh = qHTS Assay for Inhibitors of Histone Lysine Methyltransferase G9a | Histone-lysine N-methyltransferase EHMT2 (Homo sapiens), Q96KQ7 | G9a H3K9 monomethylation, AlphaScreen, 2 h | Potency, µM (titrated, usually from 102 µM), for the others: top-dose activity, negative = inhibition, usual class: inhibitors | 8.8% of 350,000 active; also: % is scaled to controls: 0 for no effect and ±100 for the full control effect; nearly all actives have a fitted effect of over 75% in size
Target sequence (Q96KQ7 913-1193 limits assumed): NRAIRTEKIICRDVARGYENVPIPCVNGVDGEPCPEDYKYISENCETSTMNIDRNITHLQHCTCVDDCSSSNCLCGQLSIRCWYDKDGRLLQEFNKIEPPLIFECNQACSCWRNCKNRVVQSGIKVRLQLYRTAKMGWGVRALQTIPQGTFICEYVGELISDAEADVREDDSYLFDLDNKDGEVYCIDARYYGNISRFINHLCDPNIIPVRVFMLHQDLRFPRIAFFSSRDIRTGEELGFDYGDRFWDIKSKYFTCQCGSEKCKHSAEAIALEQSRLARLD
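Quantitative HTS format: methyltransferase activity on a biotin-tagged H3K9 peptide is measured by AlphaScreen, using a rabbit anti-monomethyl-H3K9 antibody with streptavidin donor and anti-IgG acceptor beads. Final levels are 20 nM enzyme, 500 nM peptide, 20 uM SAM; 2 h RT.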
JMJD2A Tudor inh = qHTS Assay for Inhibitors of JMJD2A-Tudor Domain | Potency, µM (series often up to 114 µM), for the others: top-dose activity change, negative = inhibition, hits mostly inhibitors | 4.4% of 390,000 active | AlphaScreen JMJD2A-Tudor / H3K4me3 peptide binding | Lysine-specific demethylase 4A (Homo sapiens), O75164 | AID 504339, 2011; also: % is scaled to controls: 0 for no effect and ±100 for the full control effect; nearly all actives have a fitted effect of over 50% in size
HP1b chromo inh = HTS for Inhibitors of HP1-beta Chromodomain Interactions with Methylated Histone Tails. AlphaScreen HP1-beta / biotin-H3K9me3 peptide binding. 0.56% of 390,000 active. Chromobox protein homolog 1 (Homo sapiens), P83916. Potency, µM (series often up to 114 µM), inactives show at the highest dose activity change, negative = inhibition, hits mostly inhibitors; also: nearly all actives have a fitted effect of over 70% in size
Target sequence (P83916 whole entry, looked up): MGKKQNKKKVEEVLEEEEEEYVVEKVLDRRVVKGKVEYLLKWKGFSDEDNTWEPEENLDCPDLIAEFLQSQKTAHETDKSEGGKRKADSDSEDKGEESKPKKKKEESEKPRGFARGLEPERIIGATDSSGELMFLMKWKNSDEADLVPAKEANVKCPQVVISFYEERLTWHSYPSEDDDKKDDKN
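HP1-beta protein (50 nM final) preincubated 30 min at room temperature with biotinylated H3(1-18)K9me3 peptide (50 nM) in PBS pH 7.4, 0.01% Tween-20, then compound added for 30 min. AlphaScreen streptavidin donor/nickel chelate acceptor beads (10 ug/mL final), 30 min dark, luminescence read.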
12-LOX inh = Primary qHTS assay for inhibitors of human arachidonate 12S-lipoxygenase (ALOX12): Round 2. Polyunsaturated fatty acid lipoxygenase ALOX12 (Homo sapiens), P18054. purified 12hLO, xylenol orange hydroperoxide absorbance. Potency, µM (series often up to 108 µM), without a hit: at the highest dose activity change, negative = inhibition, most hits filed as inhibitors. 1.1% of 580,000 active. AID 1671190, 2021; also: % is scaled to controls: 0 for no effect and ±100 for the full control effect
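Purified human 12hLO at 150 nM in 25 mM Hepes, 0.01% Triton X-100, pH 7.0, preincubated 15 min at room temperature with compound. Reaction started with 40 uM arachidonic acid, 30 min at room temperature. Hydroperoxide measured by Fe-xylenol orange, 573/405 nm absorbance ratio.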
Sfp inh = qHTS Assay for Inhibitors of Bacillus subtilis Sfp phosphopantetheinyl transferase (PPTase); 4'-phosphopantetheinyl transferase ffp (Bacillus subtilis), Q9F4F7; Biochemical Sfp PPTase activity, qHTS; Potency, µM, inactives show largest response in the series, negative = inhibition, most hits filed as inhibitors; 3.5% of 310,000 active;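 also: the enzyme is Sfp with the accession as filed and its product quenches rhodamine fluorescence; 0% = enzyme reaction without inhibitor and -100% = no enzyme wells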
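Sfp 15 nM + cpd, 15 min RT; start w/ rhodamine-CoA 5 uM, BHQ-2-YbbR 12.5 uM (final); 50 mM Hepes pH 7.6, 10 mM MgCl2, 0.01% NP-40, 0.01% BSA; read 525/598 nm at 0 and 30 min.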
BAZ2B inh = qHTS Assay for Inhibitors of BAZ2B. Potency, µM (top dose mostly 114 µM), without a hit: at the highest dose activity change, negative = inhibition, actives largely listed as inhibitors. 4.4% of 360,000 active. AlphaScreen BAZ2B-H3K14Ac peptide displacement. Bromodomain adjacent to zinc finger domain protein 2B (Homo sapiens), Q9UIF8; also: % is scaled to controls: 0 for no effect and ±100 for the full control effect; nearly all actives have a fitted effect of over 60% in size
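BAZ2B (50 nM) with biotin-H3(5-23)K14Ac peptide (50 nM) in PBS pH 7.4, 0.01% Tween-20, preformed 30 min, then compound 30 min at room temperature; top concentration 110uM. AlphaScreen streptavidin donor/nickel chelate acceptor beads (10 ug/mL final), 20 min dark, signal read.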
Active calls of the source: *; [ ] = remark or other dose. Rows were chosen to be rich in hits. Some 8.7% of all compounds tested hit in one or more screens of this group. Calls follow the shape of the dose curve; as a rule, active = well fitted curve in the direction sought with a large enough effect; inconclusive = small, poorly fitted or top-dose-only effect, or another doubt; inactive = no such curve, though single readings can be large; an effect the other way counts as inactive or inconclusive. Potency is read from the fitted curve at half-maximal effect.

How did COc1cccc(C2=CC(c3ccccc3)n3nnnc3N2)c1 (stereo unspecified) do in these assays?
G9a inh: 40µM*; JMJD2A Tudor inh: -15%; HP1b chromo inh: 28%; 12-LOX inh: -9%; Sfp inh: 45µM*; BAZ2B inh: 3%

Results for COc1cc(/C=C2\C(=N)N3N=C(S(C)(=O)=O)SC3=NC2=O)cc(OC)c1OCCOc1ccccc1C ?
G9a inh: inconclusive; JMJD2A Tudor inh: 79µM*; HP1b chromo inh: inconclusive; 12-LOX inh: 132%; Sfp inh: -25%; BAZ2B inh: 56µM*

What do the screens show for `OC(COCc1ccccc1F)Cn1nnc(-c2ccccc2)n1` (stereo unspecified)?
12-LOX inh: -3%

What do the screens show for `O=C(CSc1nc2ccccc2nc1N1CCCC1)N1CCN(c2ccc(Cl)cc2)CC1`?
12-LOX inh: 10%

How did CCN1CCN(c2c(C(=O)c3ccc(OC)cc3)cnc3ccccc23)CC1 do in these assays?
G9a inh: 50µM*; JMJD2A Tudor inh: -11%; HP1b chromo inh: 61%; 12-LOX inh: -48%; Sfp inh: 18%; BAZ2B inh: -10%

What do the screens show for `N#Cc1ccc(S(=O)(=O)N2CC[C@@H]3C(=O)NCCCCCCN(Cc4ccncc4)[C@@H]3C2)cc1`?
12-LOX inh: 11%

What do the screens show for `O=C(NC1CCCCC1)c1cc(Sc2ccc(Cl)cc2)nc2ccccc12`?
12-LOX inh: -4%

How did CN(C)CCCN(C(=O)c1ccc2c(c1)CCCC2)c1nc2ccc(Cl)cc2s1 do in these assays?
G9a inh: inconclusive; JMJD2A Tudor inh: 40µM*; HP1b chromo inh: -38%; 12-LOX inh: inconclusive; Sfp inh: 35µM*; BAZ2B inh: inconclusive

How did CCCN(CCC)S(=O)(=O)NCc1ccnc(OCc2ccccc2)c1 do in these assays?
12-LOX inh: -8%

How did O=C(/C=C/c1ccco1)NCc1ccc2c(c1)OCO2 do in these assays?
G9a inh: 20µM*; JMJD2A Tudor inh: -10%; HP1b chromo inh: 16%; 12-LOX inh: inconclusive; Sfp inh: inconclusive; BAZ2B inh: -13%

Results for O=C(c1ccccc1)c1ccc(O)c(O)c1O ?
JMJD2A Tudor inh: 25µM*; HP1b chromo inh: inconclusive; 12-LOX inh: inconclusive

What do the screens show for `CCOc1ccccc1NC(=O)c1cc2cc(OC)ccc2oc1=O`?
12-LOX inh: 21%

Results for CCCn1c(N)c(N(CCOC)C(=O)c2ccc(C#N)cc2)c(=O)[nH]c1=O ?
G9a inh: 71µM*; JMJD2A Tudor inh: 5%; HP1b chromo inh: 27%; 12-LOX inh: -11%; Sfp inh: 9%; BAZ2B inh: -9%

How did Cc1nn(Cc2cccc(C(=O)Nc3ccn(Cc4ccccc4F)n3)c2)c(C)c1[N+](=O)[O-] do in these assays?
G9a inh: 27%[12.7 µM]; JMJD2A Tudor inh: -3%; HP1b chromo inh: 23%; 12-LOX inh: 21%; Sfp inh: 22µM*; BAZ2B inh: -34%

What do the screens show for `CCOC(=O)c1cc(-c2ccc(F)cc2)n(CCC(=O)Nc2nc3ccc(OC)cc3s2)c1C`?
G9a inh: -49%[59 µM]; JMJD2A Tudor inh: 56µM*; HP1b chromo inh: -25%; 12-LOX inh: inconclusive; BAZ2B inh: inconclusive
